GRK2 inh: inhibitors of human GRK2 displacing RNA aptamer | inhibition of aptamer binding, % at 10 µM | bead flow cytometry, FAM-aptamer displacement from GRK2 | P25098 | 330,000 compounds, 0.59% hits;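 active means inhibition of aptamer binding above 40%, roughly 3 SD of noise, on plates passing a quality check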;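 further: median bead fluorescence of bound FAM aptamer so fluorescent compounds give negative values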
Target sequence (P25098 whole entry, looked up): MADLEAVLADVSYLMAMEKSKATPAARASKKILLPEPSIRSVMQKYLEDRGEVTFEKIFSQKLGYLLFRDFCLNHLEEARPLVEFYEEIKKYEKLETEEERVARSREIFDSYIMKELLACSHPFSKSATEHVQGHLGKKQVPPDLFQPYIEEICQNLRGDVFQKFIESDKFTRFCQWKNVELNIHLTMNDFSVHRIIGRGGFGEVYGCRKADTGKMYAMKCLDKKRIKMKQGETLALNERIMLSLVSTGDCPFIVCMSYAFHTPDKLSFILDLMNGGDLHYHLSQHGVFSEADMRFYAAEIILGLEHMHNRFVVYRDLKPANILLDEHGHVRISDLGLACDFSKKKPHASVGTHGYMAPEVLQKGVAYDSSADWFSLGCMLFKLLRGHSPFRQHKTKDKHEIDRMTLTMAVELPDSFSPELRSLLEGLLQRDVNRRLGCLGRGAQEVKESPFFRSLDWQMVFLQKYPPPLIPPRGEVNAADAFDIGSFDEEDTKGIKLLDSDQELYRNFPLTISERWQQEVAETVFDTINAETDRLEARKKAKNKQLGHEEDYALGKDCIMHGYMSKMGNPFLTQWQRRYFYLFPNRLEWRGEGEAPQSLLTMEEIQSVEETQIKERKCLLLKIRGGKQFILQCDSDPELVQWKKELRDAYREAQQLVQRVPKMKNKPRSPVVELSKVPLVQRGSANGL
NadD inh: NadD (S. aureus) enzyme inhibition. purified NadD enzyme, colorimetric absorbance read-out. 360,000 compounds, 0.78% hits. AID 602399. inhibition, % at 20 µM; in the data active means inhibition above about 26%
PP1 inh: blocks human PP1-alpha phosphatase, a PP5 counter-screen; purified PP1alpha, OMFP fluorescence; inhibition, % at 6.7 µM; 320,000 compounds, 0.9% hits; AID 2235;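 active means inhibition above the mean inhibition of all tested compounds plus 3 SD, computed separately for each screening campaign, cut at about 15% in these data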
Beta2AR agonist: human beta-2 adrenergic receptor agonism by FAP; AID 504454; Am2.2-beta2AR cells, FAP receptor internalization, flow cytometry; response, % (test concentration not listed); 340,000 compounds, 0.43% hits;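 active means response above a set limit, near 3 SD of response in nonfluorescent compounds, cut at about 42% in these data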
Exocytosis inh: blocks lytic granule exocytosis; TALL-104 LAMP-1 surface exposure, flow cytometry; cells stimulated with thapsigargin and PMA; inhibition, % at 10 µM; 360,000 compounds, 0.66% hits; AID 651702;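 active means inhibition above about 55%, limit read from the data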
GRK2 CP1: human GRK2 inhibition confirmation, cherry pick 1; shares compounds with GRK2 inh; bead-bound GRK2, FAM-aptamer displacement, flow cytometry; aptamer displacement, % at 10 µM; 2,000 compounds, 4% hits;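 active means aptamer displacement above 40%, near three times the noise of non-fluorescent compounds, on plates passing quality checks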;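 further: negative values mostly reflect intrinsic compound fluorescence rather than true enhancement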
Aptamer quench 1: counter-screen for GRK2 aptamer inhibitors: fluorescent aptamer quenchers. shares compounds with GRK2 inh. Fluorescent RNA aptamer beads, quenching, flow cytometry; stronger effect = higher value. fluorescence change (kMESF span), kMESF (test concentration not listed). 110 tested, under 10 active. AID 504521;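 active means compounds whose bead fluorescence drops by more than 37 kMESF across the dose range, marking them as dye quenchers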
Aptamer quench SP: aptamer fluorescence quenching in GRK2 counter-screen. shares compounds with GRK2 inh. Carboxyfluorescein RNA aptamer on beads, flow cytometry quenching; stronger effect = lower value. fluorescence response (% of DMSO), % at 10 µM. 2,000 tested, under 10 active. AID 504580;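 active means compounds that quench the bead-bound fluorescent RNA probe, cutting fluorescence to under half of the solvent control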;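 further: counterscreen run without GRK2 so only probe quenching by compound is measured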
GRK2 confirm 2: human GRK2 inhibition confirmation, cherry pick 2; shares compounds with GRK2 inh; bead-bound GRK2, FAM-aptamer displacement, flow cytometry; inhibition of aptamer binding, % at 10 µM; 360 tested, under 10 active; AID 504782;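 active means inhibition of aptamer binding above 40%, about triple the noise seen with nonglowing compounds, on plates passing quality control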;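 further: negative values mostly come from compounds that fluoresce themselves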
FAM quench CP2: aptamer fluorescence quenching in GRK2 counter-screen; shares compounds with GRK2 inh; carboxyfluorescein RNA aptamer beads, flow cytometry quenching; stronger effect = lower value; fluorescence response vs DMSO, % at 10 µM; 360 tested, under 10 active;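 active means response vs DMSO under 50%, meaning signal dropped by over half, treated as fluorescence quencher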;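 further: labelled aptamer on streptavidin beads without GRK2 as a quench counter-screen; 100% = bead fluorescence of DMSO wells and lower means quenching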
FAM quench PS1: aptamer fluorescence quenching in GRK2 powder counter-screen. Bead-bound FAM RNA aptamer fluorescence quenching, flow cytometry; stronger effect = lower value. fluorescence ratio to DMSO, % at 11.1 µM. shares compounds with GRK2 inh. 35 tested, under 10 active;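 active means compounds that dim the fluorescent label, raw bead signal shifting by over 33 units between lowest and highest dose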
An asterisk follows results filed as active; . = not tested or not shown. In the library only some 2.9% were active in any assay of this set; here they are far more common.

SMILES | GRK2 inh | NadD inh | PP1 inh | Beta2AR agonist | Exocytosis inh | GRK2 CP1 | Aptamer quench SP | others
COC(=O)[C@H](Cc1ccccc1)NC(=O)N1CCCCCC1 | 0.0 | -0.7 | 0.1 | -1.4 | -2.7 | -13.1 | 196.0
CC(=O)c1cccc(NC(=O)c2cc(-c3ccc(F)cc3)on2)c1 | 0.0 | -1.3 | 1.0 | -5.1 | -4.5 | -0.9 | 96.9
O=c1cc(CN2CCN(Cc3ccc(F)cc3)C(CCO)C2)[nH]c2ccccc12 (centres undefined) | 41.0* | 4.4 | -1.4 | -1.3 | 5.3 | . | . | GRK2 confirm 2=1.4;FAM quench CP2=99.0
COc1cccc(C(=O)N[C@@H](C)C(=O)N2CCC3(CC2)NCCc2[nH]cnc23)c1 | 0.0 | -8.2 | -6.6 | 13.4 | -2.3 | . | .
COc1ccc(N2CCN(C(CNS(=O)(=O)c3ccccc3)c3ccccc3)CC2)cc1 (centres undefined) | 47.0* | -8.7 | -0.3 | 4.8 | 0.0 | 2.2 | 86.1 | Aptamer quench 1=18.9
O=C(Nc1ccc2ccccc2c1)c1cccc2ccccc12 | . | -5.4 | . | -2.6 | 0.0 | . | .
O=C(O)C1CC(=O)N(c2ccc3c(c2)OCCO3)C1 (centres undefined) | 61.0* | 1.0 | -4.2 | 1.4 | 2.9 | 40.2* | 96.8 | Aptamer quench 1=-11.5;FAM quench PS1=101.0
CC1(C)CC(=O)C2=C(C1)NC(=O)NC2c1ccccc1 (centres undefined) | 47.0* | 3.4 | 1.7 | 9.3 | 1.4 | -2.1 | 101.7
CC(C)C[C@H]1CN([C@@H](CC(C)C)CN2CCCC2CN2C(=S)NC[C@@H]2Cc2ccc(O)cc2)C(=S)N1CC1CCCCCC1 (some centres undefined) | . | 27.4 | . | -3.5 | 27.3 | . | .
C=CCOC(=O)CSCC(NC(=O)OC(C)(C)C)C(=O)OCC (centres undefined) | 86.0* | -0.7 | 1.3 | -0.1 | -2.1 | 0.7 | 104.5
O=C(O)[C@H](Cc1ccccc1)NC(=O)N1CCCCCC1 | 100.0* | -1.0 | -3.8 | 1.7 | 17.1 | -0.6 | 98.7
C[C@@H]1CN([C@H](C)CO)C(=O)c2cc(C#Cc3ccccc3F)cnc2O[C@@H]1CN(C)S(=O)(=O)c1ccccc1F | . | -3.3 | . | . | 16.9 | . | .
CCOC(=O)c1oc2c(C)c(O)ccc2c(=O)c1-c1nncn1-c1ccccc1 | 75.0* | 3.3 | 2.1 | 8.3 | 3.5 | -1.7 | 102.5
CCOCCCN(C(=O)CNC(=O)c1ccco1)C(C(=O)NC1CCCC1)c1ccccc1C (centres undefined) | 56.0* | -0.1 | -0.5 | 1.8 | 1.0 | 0.9 | 104.5
Cc1nn(-c2nc3ccccc3n2Cc2ccccc2)c2c1C(=O)CC(C)(C)C2 | 0.0 | -0.9 | 2.3 | -5.9 | 3.4 | . | .
O=C(NC1CCCCC1)C(c1ccncc1)N(C(=O)c1csnn1)c1ccccc1 (centres undefined) | 1.0 | -3.5 | -2.4 | -6.3 | 1.1 | . | .
O=C(NCc1csc(-c2ccccc2)n1)c1cc(F)cc2c1OCOC2 | 1.0 | -1.8 | 2.9 | 0.3 | -11.6 | . | .
Cc1ccccc1-c1nc(CN2CCCC(C(=O)NCc3cccnc3)C2)c(C)o1 (centres undefined) | 0.0 | -0.5 | -4.8 | 1.2 | 1.8 | 0.9 | 107.7
Cc1cc(C(=O)COC(=O)c2ccc(NC(=O)CC#N)cc2)c(C)n1CCc1ccc(F)cc1 | 57.0* | 24.4 | 10.7 | 3.0 | 1.2 | 1.6 | 98.3
CCCN1CCN(C(=O)C2CCN(S(=O)(=O)c3c(C)noc3/C=C/c3ccc(C)cc3)CC2)CC1 | 77.0* | -5.8 | 2.2 | 24.7 | 45.0 | -3.8 | 105.5
Cc1cccc(C)c1N1CCN(C(c2cc3ccccc3o2)c2nnnn2C(C)(C)C)CC1 (centres undefined) | . | 8.0 | . | . | -2.0 | . | .
Cc1ccc(NC(=O)c2sc(Cl)nc2C)c(C)c1 | 2.0 | 2.9 | -4.9 | 7.1 | -7.2 | . | .
Cc1ccccc1S(=O)(=O)N1[C@@H](c2ccc(Cl)cc2)C(C(=O)O)=CC[C@H]1c1ccc(Cl)cc1 | 2.0 | 11.2 | . | 4.8 | 1.6 | . | .
COc1ccccc1CNC(=O)c1cccc(S(=O)(=O)N2CCN(c3ccc(F)cc3)CC2)c1 | 1.0 | 4.6 | -0.2 | -5.5 | 1.4 | -2.0 | 101.1
CC(C)C[C@H](NC(=O)OC(C)(C)C)C(=O)N1CCC(C(=O)O)CC1 | 65.0* | -7.3 | -1.2 | -3.9 | -2.5 | 0.0 | 101.2
SMILES | GRK2 inh | NadD inh | PP1 inh | Beta2AR agonist | Exocytosis inh | GRK2 CP1 | Aptamer quench SP | others
N#CC1=C(S)N(c2ccccc2)C(c2ccco2)NC1=O (centres undefined) | 74.0* | -2.6 | 0.2 | -6.7 | -5.6 | 0.8 | 100.6
O=C(NCCCCCCNC(=O)OCc1ccccc1)OCc1ccccc1 | . | -1.3 | . | -4.9 | -2.1 | . | .
COc1ccc(-c2coc3cc(O)cc(O)c3c2=O)cc1OC | 0.0 | -8.3 | -1.9 | 4.6 | 5.4 | . | .
O=C(CCOc1ccccc1)Nc1ccnn1C1CCN(C(=O)CCC(F)(F)F)CC1 | 98.0* | -10.9 | -0.8 | -1.9 | 7.8 | 0.0 | 97.9
Cc1ccc(CN(Cc2ccccc2)C(=S)NCC(=O)NCc2cccnc2)o1 | 2.0 | -2.1 | 6.1 | -5.0 | 0.8 | . | .
COc1ccc(CN(CC2CCC(C(=O)O)CC2)C(=S)Nc2ccc(C)c(Cl)c2)cc1 (centres undefined) | 0.0 | 3.8 | 3.4 | 2.4 | -1.8 | . | .
CC1CC(C)CN(C(=O)c2cn(C)c3ccc(S(=O)(=O)N(C)C)cc3c2=O)C1 (centres undefined) | 86.0* | 4.3 | -4.0 | 1.9 | 6.3 | 1.2 | 102.8
COc1ccc(C)cc1N1CC(C(=O)Nc2ccccc2N2CCCCC2)CC1=O (centres undefined) | 78.0* | 2.3 | -0.8 | -6.4 | 5.5 | -1.8 | 96.7
O=C(CNc1ccccc1F)Nc1cc(S(=O)(=O)N2CCCCC2)ccc1Cl | 52.0* | -4.4 | 4.2 | -7.7 | -1.0 | 3.1 | 93.1
Cc1nc(-c2ccc(NC(=O)c3ccco3)cc2)cs1 | 0.0 | -1.2 | 2.1 | -11.6 | 7.8 | . | .
COc1ccc(C(C(=O)NCc2ccc(F)cc2)N(C(=O)c2csnn2)C2CC2)cc1 (centres undefined) | 39.0 | -4.6 | -2.0 | -4.2 | 1.5 | . | .
Cc1cc(CNC(=O)CC2C(=O)NCCN2Cc2ccc(-c3ccccc3)cc2)nn1C (centres undefined) | 3.0 | 0.0 | 0.7 | -0.2 | -3.3 | -15.2 | 95.9
COc1cc(/C=c2\sc3n(c2=O)CCCN=3)ccc1O | 3.0 | 8.2 | 1.4 | -16.0 | 2.2 | . | .
CC(C)(CNC(=O)c1cc(-c2ccc(Cl)s2)nc2ccccc12)N1CCOCC1 | 52.0* | -8.0 | -4.9 | -5.1 | -2.3 | -4.2 | 100.5
COc1ccc([C@H]2N[C@]3(CCCN(Cc4ccc(C)cc4)C3=O)[C@H]3C(=O)N(Cc4ccccc4)C(=O)[C@@H]23)cc1 | . | -1.9 | . | . | 16.7 | . | .

Screening results as filed in PubChem BioAssay.
